The source of these data is PubChem BioAssay (Tox21).

Assay [1] is described as follows: qHTS assay to identify small molecule agonists of the RXR signaling pathway - cell viability counter screen (AID 1159529). Also: nearly all actives have a fitted effect of over 50% in size. Also: potency is read from the fitted curve at half-maximal effect.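 As to activity change, negative = cytotoxicity: HEK 293T cells carrying an RXR-alpha UAS beta-lactamase reporter; series mostly up to about 77 µM.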 In outline:
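Tox21 10K compounds were tested for cytotoxicity against GeneBLAzer RXR-alpha HEK 293T cells grown in 2% charcoal-stripped FBS. Exposure lasted 16 hr at 37 C, 5% CO2; viability read by CellTiter-Glo luminescence.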

Assay [2] in a line: qHTS assay to identify small molecule antagonists of the retinoid acid receptor (RAR) signaling pathway - cell viability counter screen (AID 1159551). Also: nearly all actives have a fitted effect of over 35% in size. In outline: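 C3RL4 cells were seeded overnight at 37 C, then treated with compounds plus 1 uM (final) retinol for 6 h at 37 C. Viability was read as ATP by CellTiter-Glo luminescence after 30 min at room temperature.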
(qHTS replaces the single test concentration by a dilution series.)

The nature of assay [3]: qHTS assay to identify small molecule antagonists of the retinoic acid receptor (RAR) signaling pathway (AID 1159552; also: nearly all actives have a fitted effect of over 50% in size; also: potency is read from the fitted curve at half-maximal effect). An outline of the steps: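 Overnight-plated C3RL4 reporter cells get compound, then retinol to 1 uM final; plates sit 6 hr at 37 C, 5% CO2. A luciferase reagent is added and light output recorded after 30 min at room temperature.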
Assay [4] in a line: qHTS assay to identify small molecule agonists of the retinoic acid receptor (RAR) signaling pathway (AID 1159553). Also: potency is read from the fitted curve at half-maximal effect. In outline: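 C3RL4 cells carrying a RARE luciferase reporter were plated overnight at 37 C, then exposed to compounds in DMSO for 6 hr at 37 C and 5% CO2. Luminescence was read 30 min after luciferase reagent addition at room temperature.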
The nature of assay [5]: qHTS assay to identify small molecule antagonists of the estrogen related receptor (ERR) signaling pathway - cell viability counter screen (AID 1224818). Also: potency is read from the fitted curve at half-maximal effect.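 Also: viability measured after 17.5 h of compound exposure.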 An outline of the steps:
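ERR reporter cells plated 6 h at 37 C/5% CO2, then compounds in DMSO pin-transferred and incubated 17.5 h at 37 C. Viability read as CellTiter-Fluor fluorescence after 30 min at 37 C.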

The nature of assay [6]: qHTS assay to identify small molecule antagonists of the estrogen related receptor signaling pathway with the pleiotropic PPARgamma coactivator (PGC) cell viability counter screen (AID 1224822; also: potency is read from the fitted curve at half-maximal effect). In outline: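 PGC/ERR cells were seeded at 2,000 cells/well, rested 6 h at 37 C/5% CO2, then given compounds in DMSO by pin tool and incubated 17.5 h at 37 C. Viability came from CellTiter-Fluor fluorescence after 30 min.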

The nature of assay [7]: qHTS assay to identify small molecule antagonists of the estrogen related receptor (ERR) signaling pathway (AID 1224819; also: nearly all actives have a fitted effect of over 50% in size; also: potency is read from the fitted curve at half-maximal effect). In outline:
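ERR reporter cells were plated at 2,000 cells/well and left 6 h at 37 C/5% CO2 before pin-tool transfer of compounds in DMSO. After 18 h at 37 C, One-Glo was added and luminescence was read 30 min later at room temperature.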

Assay [8] in a line: qHTS assay to identify small molecule agonists of the estrogen related receptor (ERR) signaling pathway (AID 1224820). Also: potency is read from the fitted curve at half-maximal effect. In outline: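 ERR reporter cells (NTP line) plated 2,000/well, incubated 6 h at 37 C/5% CO2, then pinned with compounds in DMSO and held 18 h at 37 C. One-Glo added; luminescence read after 30 min at room temperature.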
The test system of assay [9] is estrogen-related receptor alpha (ERRalpha) with PGC-1alpha coactivator, human. Put plainly: qHTS assay to identify small molecule antagonists of the estrogen related receptor signaling pathway with the pleiotropic PPARgamma coactivator (PGC) (AID 1224821; calls by dose curve; also: nearly all actives have a fitted effect of over 50% in size; also: potency is read from the fitted curve at half-maximal effect). In outline: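 Cells engineered for PGC/ERR signalling (line from NTP) were plated 6 h at 37 C/5% CO2, then exposed to DMSO-dissolved compound for 18 h at 37 C. Luciferase activity was read by One-Glo luminescence after 30 min at room temperature.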

Assay [10] can be described thus: qHTS assay to identify small molecule agonists of the estrogen related receptor signaling pathway with the pleiotropic PPARgamma coactivator (PGC) (AID 1224823). Also: potency is read from the fitted curve at half-maximal effect. In outline: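 PGC/ERR reporter cells were seeded, rested 6 h at 37 C/5% CO2, then exposed to compounds in DMSO by pin transfer for 18 h at 37 C. Luciferase activity was read as luminescence after One-Glo reagent and 30 min at room temperature.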

Results filed as inconclusive are left out. Values without a mark were called inactive. The source made the active and inactive calls. Unless noted, calls follow the shape of the dose curve; as a rule, active = well fitted curve in the direction sought with a large enough effect in the repeat runs; inconclusive = weak or mixed curves; inactive = no such curve, though single readings can be large; an effect the other way counts as inactive or inconclusive.
% is scaled to controls: 0 for no effect and ±100 for the full control effect.

Turning to `O=[N+]([O-])c1cccc2cccc([N+](=O)[O-])c12`, the Potency entry in assay [1], in assay [2] and in assay [4] was “inactive” each time. Also, the Potency in assay [3] was 54.7 µM (active).
In the case of `N#CCCl`, in assay [1], the Potency is 9.08 µM (active). Also, the Potency entry in assay [2] and in assay [4] was “inactive” in each case.
On to `Nc1nc(N)nc(Cl)n1`, for which the Potency entry in assay [1], in assay [2], in [3] and in assay [4] was “inactive” each time.
As to `Nc1c(Cl)c(Cl)c(Cl)c(Cl)c1Cl`, the Potency entry in assay [1], in assay [2], in assay [3], in assay [4], in [5] and in assay [6] was “inactive” in each case.
As to `O=C(Cl)c1ccccc1F`, the Potency entry in assay [1], in assay [2], in assay [3] and in assay [4] was “inactive” throughout.
As for `CC(Cc1ccccc1)N(C)Cc1ccco1` (stereo not drawn), the Potency result in assay [1], in [2], in assay [3] and in assay [4] was “inactive” each time.
Consider `FC(F)C(F)(F)OCC(Cn1cncn1)c1ccc(Cl)cc1Cl` (stereo not drawn), for which the Potency in assay [1] was 48.7 µM (active); in [3] it was 24.2 µM (active). For the same compound, the Potency result in [2] and in assay [4] was “inactive” throughout.
Regarding `CNC(=O)Oc1cc(C)cc(C(C)C)c1`, the Potency entry in assay [1], in [2] and in assay [4] was “inactive” each time.
With `O=S(=O)(O)F`, the Potency entry in assay [1], in [2], in assay [3] and in [4] was “inactive” in each case.
As to `Nc1ccc(N=Nc2ccccc2)cc1`, the Potency entry in assay [1], in assay [2], in assay [3], in assay [7] and in assay [9] was “inactive” throughout. Further, the Potency in [5] was 31.8 µM (active); in assay [8], 10.1 µM (active); in [10] it was 14.2 µM (active).
In the case of `COC(=O)C(C)N(C(=O)c1ccco1)c1c(C)cccc1C` (stereo not drawn), the Potency result in assay [1], in [2] and in assay [4] was “inactive” in each case.
As for `O=C(Nc1ccc(F)cc1F)c1cccnc1Oc1cccc(C(F)(F)F)c1`, the Potency result in assay [1], in assay [2], in assay [3] and in [4] was “inactive” each time.
Consider `CC(C)=CCN1CC[C@@]2(C)c3cc(O)ccc3C[C@@H]1[C@@H]2C`, for which the Potency entry in assay [1], in [2], in [3] and in assay [4] was “inactive” in each case.
With `c1cc[n+]2c(c1)-c1cccc[n+]1CC2`, the Potency result in assay [1], in assay [2] and in [4] was “inactive” each time.
For the compound `COc1ccc(Cc2nccc3cc(OC)c(OC)cc23)cc1OC`, the Potency entry in [1], in [2], in assay [3], in [4], in [5] and in assay [6] was “inactive” throughout.
On to `O=C(N[C@@H]1N=C(c2ccccc2F)c2cccc3c2N(CC3)C1=O)c1cc2ccccc2[nH]1`, for which the Potency result in assay [1], in [2], in [3] and in assay [4] was “inactive” each time.
With `O=[N+]([O-])C(Br)Br`, the Potency entry in assay [1], in assay [2], in [3] and in assay [4] was “inactive” each time.
As to `O=C(CCCCl)c1ccc(F)cc1`, the Potency entry in assay [1], in [2] and in [3] was “inactive” each time. The Potency in [4] is 26.6 µM (active).
Take `Clc1c(Cl)c(Cl)c(Cl)c(Cl)c1Cl`: the activity change, negative = cytotoxicity in assay [1] is 0.339% [at 6.97 µM]; in assay [2] it was 0.805% [at 8.39 µM]. The activity, negative = inhibition in assay [3] was 2.67% [at 8.39 µM]. Further, in assay [4], the activation was -1.82% [at 8.36 µM].
Consider `O=[N+]([O-])c1ccccc1-c1ccccc1`, for which the Potency entry in assay [1], in assay [2], in assay [3] and in [4] was “inactive” in each case.
Take `Clc1cc(Cl)c(-c2cc(Cl)c(Cl)cc2Cl)cc1Cl`: the Potency entry in assay [1], in [2], in [3] and in assay [4] was “inactive” throughout.
Regarding `CC[N+]1(CC)CCC(OC(=O)C(O)(c2ccccc2)c2ccccc2)C1` (stereo not drawn), the Potency result in [1], in assay [2] and in assay [4] was “inactive” in each case.
For `CCO/N=C(\CC)C1=C(O)CC(c2c(C)cc(C)cc2C)CC1=O` (stereo not drawn), the Potency result in [5] and in assay [6] was “inactive” in each case.
With `Fc1ccc(C(OCCN2CCN(CCCc3ccccc3)CC2)c2ccc(F)cc2)cc1`, the Potency was 9.08 µM (active) in assay [7], 12.8 µM (active) in assay [9] and 22.8 µM (active) in assay [6]. For the same compound, the Potency result in assay [8] and in assay [10] was “inactive” throughout.
